Assay in all cases: PBM binding z-score (relative to random genomic background probes); higher = stronger binding; sequences stand for … in GC…GCGATTGACAGCGTAGAATGAAGG
Assay [1] deals with FXR:RXRa (NR concentration 270 nM, RXRa partner concentration 90 nM). In short, it runs like this:
(§1)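 Each nuclear receptor dimer, without ligand, was incubated for 1 h on custom Agilent 4×180K protein-binding microarrays. Binding was detected with antibodies against each partner (one per run), and scanned fluorescence was regression-normalized. The binding z-scores are referenced to random human genomic background probes.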

For assay [2], the system named is LXRa:RXRa (NR concentration 270 nM, RXRa partner concentration 90 nM). In short, it runs like this:
as §1

The subject of assay [3] is LXRa homodimer (NR concentration 270 nM). In short, it runs like this: as §1
In assay [4] the test system is LXRb:RXRa (NR concentration 270 nM, RXRa partner concentration 90 nM). In short, it runs like this: as §1
The subject of assay [5] is LXRb homodimer (NR concentration 270 nM). In short, it runs like this: as §1
The test system of assay [6] is PPARa:RXRa (NR concentration 270 nM, RXRa partner concentration 90 nM). In short, it runs like this:
as §1

The test system of assay [7] is PPARg:RXRa (NR concentration 180 nM, RXRa partner concentration 90 nM). In short, it runs like this: as §1
Assay [8] deals with PPARg:RXRa 270nM:90nM, anti-RXR (NR concentration 270 nM, RXRa partner concentration 90 nM). In short, it runs like this: as §1
Assay [9] has as its system PPARg:RXRa 30nM:10nM, anti-RXR (NR concentration 30 nM, RXRa partner concentration 10 nM). In short, it runs like this:
as §1

Assay [10] concerns PPARg:RXRa 90nM:30nM, anti-RXR (NR concentration 90 nM, RXRa partner concentration 30 nM). In short, it runs like this: as §1
For assay [11], the system named is PPARg:RXRa DBDmut IVT, anti-RXR (DBD mutation: RXRa K156A/R161A, NR concentration 270 nM, RXRa partner concentration 90 nM). In short, it runs like this:
as §1

Assay [12] has as its system PPARg:RXRa IVT, anti-PPARg (NR concentration 270 nM, RXRa partner concentration 90 nM). In short, it runs like this: as §1
For assay [13], the system named is PPARg DBDmut:RXRa IVT, anti-PPARg (DBD mutation: PPARg1 K132A/R137A, NR concentration 270 nM, RXRa partner concentration 90 nM). In short, it runs like this: as §1
Assay [14] relates to PPARg DBDmut IVT, anti-PPARg (DBD mutation: PPARg1 K132A/R137A, NR concentration 270 nM). In short, it runs like this:
as §1

The subject of assay [15] is PPARg homodimer (NR concentration 180 nM). In short, it runs like this: as §1
Assay [16] relates to PXR:RXRa (NR concentration 270 nM, RXRa partner concentration 90 nM). In short, it runs like this:
as §1

For assay [17], the system named is PXR homodimer (NR concentration 270 nM). In short, it runs like this:
as §1

For assay [18], the system named is RARa:RXR (NR concentration 270 nM, RXRa partner concentration 90 nM). In short, it runs like this: as §1
Assay [19] relates to RARa homodimer (NR concentration 270 nM). In short, it runs like this: as §1
For assay [20], the system named is RARb:RXRa (NR concentration 270 nM, RXRa partner concentration 90 nM). In short, it runs like this: as §1

For TTATATAGGTAAAGGTGAAAGTCGAACGATATGA, the PBM binding z-score in [1] was found to be 1.14; in assay [2], 1.34; in assay [3], 0.121; in assay [4], 1.2; in assay [5], 0.294; in assay [6], 4.2. Moreover, the PBM binding z-score in assay [7] came out at 6.76; in assay [8], 6.26; in assay [9], 4.77; in assay [10] it was 6.33; in [11] it was 5.88; in assay [12], 6.52. The PBM binding z-score amounted to 3.04 in assay [13]; 2.82 in assay [14]; 2.08 in assay [15]; 0.997 in [16]; 0.227 in assay [17]; 1.74 in [18]. Besides, the PBM binding z-score in assay [19] was determined as 0.54; in assay [20], 1.88.

For the sequence CTCGAAAGGACGGTTGAGGTGAGTATACGGATAA, the PBM binding z-score in assay [1] was 0.507; in assay [2], -0.351; in assay [3] it was -0.439; in [4] it was -0.303; in assay [5] it was -0.832; in [6] it was 0.0414. The PBM binding z-score in [7] was 0.232; in [8], -0.0748; in [9] it was 0.0534; in assay [10], -0.244; in assay [11], -0.361; in assay [12], -0.0316. The PBM binding z-score is 0.142 in assay [13]; 0.0698 in assay [14]; -0.218 in assay [15]; 0.0192 in assay [16]; 0.134 in [17]; 0.512 in assay [18]. The results for the PBM binding z-score in assay [19] and in assay [20] were -0.448 and 0.634, respectively.

Take CCAGACCGGTGAGAAGGTAACTCAGCCTCGATTA: the PBM binding z-score in assay [1] was -0.29; in assay [2], 0.0278; in [3] it was 0.205; in [4], -0.175; in assay [5], -0.35; in [6], -0.101. For the same sequence, the PBM binding z-score is -0.0328 in assay [7]; -0.307 in assay [8]; -0.601 in assay [9]; -0.547 in assay [10]; -0.324 in assay [11]; -0.727 in [12]. The PBM binding z-score was -1.57 in [13]; -1.1 in assay [14]; 0.768 in [15]; -0.393 in [16]; -0.18 in [17]; -0.155 in assay [18]. Besides, the PBM binding z-score in assay [19] is 0.901; in [20], -0.00175.

In the case of ACTAGCAGGCCAAGTTAGGGTCACTCAAACAAAG, the PBM binding z-score in assay [1] was 1.87; in [2], 1.73; in assay [3], -0.142; in assay [4], 2.55; in assay [5], -0.86; in assay [6], 3.36. Further, the PBM binding z-score in [7] was 0.753; in [8] it was 1.38; in [9], -0.00931; in assay [10], 1.07; in assay [11], 0.489; in [12], 1.32. Moreover, the PBM binding z-score is 0.153 in assay [13]; -0.603 in assay [14]; 1.07 in [15]; 3 in assay [16]; 0.292 in assay [17]; 3.73 in assay [18]. Besides, the PBM binding z-score was -0.482 in [19] and 2.86 in assay [20].

As for GGTATTAGTTGAAAGGGCAACCGAATGATTCTCG, the PBM binding z-score in [1] was 1.14; in assay [2] it was 1.49; in assay [3], 1.06; in assay [4] it was 1.41; in assay [5], 0.907; in assay [6] it was 2.66. The PBM binding z-score in assay [7] was determined as 3.26; in [8], 5.07; in assay [9], 3.13; in [10] it was 4.79; in [11], 0.803; in assay [12] it was 1.67. The PBM binding z-score in assay [13] turned out to be 1.15; in assay [14], 0.67; in [15] it was 2.69; in [16], 1.23; in [17], 1.44; in assay [18], 1.88. Besides, the PBM binding z-score in assay [19] was determined as 2.51; in assay [20], 2.42.

For ACTCGGAGGACAAAGGTCAGCGCTACGCCAGTGA, the PBM binding z-score is 4.44 in [1]; 4.2 in [2]; 1.62 in assay [3]; 3.51 in assay [4]; 0.168 in assay [5]; 5.24 in assay [6]. The PBM binding z-score is 8.05 in [7]; 7.77 in assay [8]; 7.19 in assay [9]; 8.33 in assay [10]; 0.977 in assay [11]; 3.82 in [12]. Also, the PBM binding z-score in [13] was 0.281; in assay [14], -0.509; in [15], 4.7; in assay [16], 3.99; in assay [17] it was 0.485; in assay [18], 5.21. Moreover, the values for the PBM binding z-score in [19] and in assay [20] were 1.94 and 4.73, respectively.

Regarding CCTACTGGGCAACGAAAGGTCATTGATTCAGTGA, the PBM binding z-score in [1] was determined as 3.6; in [2] it was 5.33; in assay [3], 5.51; in assay [4] it was 4.2; in [5], 0.197; in assay [6], 4.2. The PBM binding z-score in assay [7] stood at 2.1; in [8], 3.54; in assay [9], 0.974; in [10], 2.72; in assay [11], 2.25; in [12], 2.56. The PBM binding z-score is -0.412 in [13]; 0.102 in assay [14]; 3.81 in assay [15]; 5.18 in assay [16]; 1.89 in [17]; 5.49 in [18]. The PBM binding z-score in assay [19] was determined as 2.52; in [20], 3.96.

Source of the values: the supplement of paper PMC6555819.
